Inhibition data for 7 compounds are collected here from ChEMBL document CHEMBL1961873, “Compounds: GSK PKIS; Assays: Nanosyn kinase panel” (2012).

SMILES strings stand for the structures.

The target of assay [1] is Tyrosine-protein kinase Fer (Homo sapiens) (UniProt P16591). Conditions: at 1 µM.
Assay [2] deals with Tyrosine-protein kinase Fes/Fps (Homo sapiens) (UniProt P07332). Conditions: at 0.1 µM.
Assay [3] has the same target. Conditions: at 1 µM.
The target in assay [4] is Fibroblast growth factor receptor 1 (Homo sapiens) (UniProt P11362). Conditions: at 0.1 µM.
Assay [5] has the same target. Conditions: at 1 µM.
Assay [6] concerns the target Fibroblast growth factor receptor 2 (Homo sapiens) (UniProt P21802). Conditions: at 0.1 µM.
The target is the same in assay [7]. Conditions: at 1 µM.
The target of assay [8] is Fibroblast growth factor receptor 3 (Homo sapiens) (UniProt P22607). Conditions: at 0.1 µM.
Assay [9] shares this target. Conditions: at 1 µM.
In assay [10] the target is Fibroblast growth factor receptor 4 (Homo sapiens) (UniProt P22455). Conditions: at 0.1 µM.
Assay [11] shares this target. Conditions: at 1 µM.
For assay [12], the target named is Tyrosine-protein kinase Fgr (Homo sapiens) (UniProt P09769). Conditions: at 0.1 µM.
Assay [13] shares this target. Conditions: at 1 µM.
Assay [14] addresses Vascular endothelial growth factor receptor 1 (Homo sapiens) (UniProt P17948). Conditions: at 0.1 µM.
Assay [15] has the same target. Conditions: at 1 µM.
Assay [16] deals with Receptor-type tyrosine-protein kinase FLT3 (Homo sapiens) (UniProt P36888). Conditions: at 0.1 µM.
Assay [17] has the same target. Conditions: at 1 µM.
Assay [18] concerns T1, Receptor-type tyrosine-protein kinase FLT3 (Homo sapiens), P36888 [D835Y].
T1 sequence (whole entry): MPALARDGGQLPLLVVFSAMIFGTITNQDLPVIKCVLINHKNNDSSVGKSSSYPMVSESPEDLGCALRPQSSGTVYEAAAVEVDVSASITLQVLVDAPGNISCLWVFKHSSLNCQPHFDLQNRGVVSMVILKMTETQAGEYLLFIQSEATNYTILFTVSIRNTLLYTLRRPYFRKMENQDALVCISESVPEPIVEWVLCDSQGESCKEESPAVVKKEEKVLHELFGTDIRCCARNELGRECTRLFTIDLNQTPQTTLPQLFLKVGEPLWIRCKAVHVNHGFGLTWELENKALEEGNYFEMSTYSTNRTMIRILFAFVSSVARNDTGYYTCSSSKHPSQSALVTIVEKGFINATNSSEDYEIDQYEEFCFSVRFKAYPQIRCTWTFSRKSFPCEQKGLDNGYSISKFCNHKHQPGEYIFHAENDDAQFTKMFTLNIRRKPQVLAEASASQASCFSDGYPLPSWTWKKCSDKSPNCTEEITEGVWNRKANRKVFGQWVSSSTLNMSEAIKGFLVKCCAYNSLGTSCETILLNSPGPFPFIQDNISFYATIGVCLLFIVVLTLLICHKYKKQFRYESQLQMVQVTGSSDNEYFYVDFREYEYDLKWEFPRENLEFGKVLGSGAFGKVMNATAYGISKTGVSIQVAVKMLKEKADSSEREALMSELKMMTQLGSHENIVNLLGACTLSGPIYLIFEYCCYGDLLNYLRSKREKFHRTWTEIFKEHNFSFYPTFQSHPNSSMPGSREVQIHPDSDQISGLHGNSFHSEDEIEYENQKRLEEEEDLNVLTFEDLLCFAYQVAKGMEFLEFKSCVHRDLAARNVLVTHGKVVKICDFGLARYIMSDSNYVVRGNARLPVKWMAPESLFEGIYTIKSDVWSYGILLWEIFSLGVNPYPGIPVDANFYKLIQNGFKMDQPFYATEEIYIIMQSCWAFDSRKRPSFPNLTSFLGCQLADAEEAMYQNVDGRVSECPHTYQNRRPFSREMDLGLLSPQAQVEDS
Conditions: at 0.1 µM.

Assay [19] concerns the target Non-receptor tyrosine-protein kinase TYK2 (Homo sapiens) (UniProt P29597). Conditions: at 1 µM.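 Note: values are mean percent inhibition of TYK2 kinase.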
Assay [20] concerns the target T2, Tyrosine-protein kinase receptor TYRO3 (Homo sapiens) (UniProt Q06418).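 Note: reported percentages are averaged inhibition values of TYRO3 kinase activity.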
T2 sequence (whole entry): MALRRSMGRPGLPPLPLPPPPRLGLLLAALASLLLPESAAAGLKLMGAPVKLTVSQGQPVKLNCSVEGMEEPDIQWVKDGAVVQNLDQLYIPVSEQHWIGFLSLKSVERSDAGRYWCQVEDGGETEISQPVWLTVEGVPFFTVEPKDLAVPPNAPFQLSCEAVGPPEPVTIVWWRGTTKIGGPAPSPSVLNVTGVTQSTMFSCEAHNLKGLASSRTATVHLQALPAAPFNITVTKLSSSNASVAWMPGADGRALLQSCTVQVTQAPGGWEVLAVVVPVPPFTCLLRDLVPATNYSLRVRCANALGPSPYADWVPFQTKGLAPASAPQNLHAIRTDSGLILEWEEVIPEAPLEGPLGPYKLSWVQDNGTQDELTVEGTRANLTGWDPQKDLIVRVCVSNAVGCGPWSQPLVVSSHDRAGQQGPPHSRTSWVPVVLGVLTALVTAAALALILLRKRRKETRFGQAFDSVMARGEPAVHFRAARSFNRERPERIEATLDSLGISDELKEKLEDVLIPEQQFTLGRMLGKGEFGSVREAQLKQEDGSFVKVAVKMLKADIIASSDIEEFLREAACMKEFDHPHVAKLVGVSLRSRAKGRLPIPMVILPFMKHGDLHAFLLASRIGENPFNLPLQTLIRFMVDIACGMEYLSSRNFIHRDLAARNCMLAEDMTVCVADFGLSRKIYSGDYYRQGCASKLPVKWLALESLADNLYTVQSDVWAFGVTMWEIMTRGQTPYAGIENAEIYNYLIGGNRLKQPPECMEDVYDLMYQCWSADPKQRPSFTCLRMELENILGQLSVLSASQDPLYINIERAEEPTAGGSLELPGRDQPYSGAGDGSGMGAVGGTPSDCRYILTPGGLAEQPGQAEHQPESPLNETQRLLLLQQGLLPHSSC
Conditions: at 0.1 µM.

As a reminder, the inhibition is the change of the read-out against control, counted positive when it falls.

Chain of Tyrosine-protein kinase Fes/Fps (Homo sapiens) (P07332 whole entry): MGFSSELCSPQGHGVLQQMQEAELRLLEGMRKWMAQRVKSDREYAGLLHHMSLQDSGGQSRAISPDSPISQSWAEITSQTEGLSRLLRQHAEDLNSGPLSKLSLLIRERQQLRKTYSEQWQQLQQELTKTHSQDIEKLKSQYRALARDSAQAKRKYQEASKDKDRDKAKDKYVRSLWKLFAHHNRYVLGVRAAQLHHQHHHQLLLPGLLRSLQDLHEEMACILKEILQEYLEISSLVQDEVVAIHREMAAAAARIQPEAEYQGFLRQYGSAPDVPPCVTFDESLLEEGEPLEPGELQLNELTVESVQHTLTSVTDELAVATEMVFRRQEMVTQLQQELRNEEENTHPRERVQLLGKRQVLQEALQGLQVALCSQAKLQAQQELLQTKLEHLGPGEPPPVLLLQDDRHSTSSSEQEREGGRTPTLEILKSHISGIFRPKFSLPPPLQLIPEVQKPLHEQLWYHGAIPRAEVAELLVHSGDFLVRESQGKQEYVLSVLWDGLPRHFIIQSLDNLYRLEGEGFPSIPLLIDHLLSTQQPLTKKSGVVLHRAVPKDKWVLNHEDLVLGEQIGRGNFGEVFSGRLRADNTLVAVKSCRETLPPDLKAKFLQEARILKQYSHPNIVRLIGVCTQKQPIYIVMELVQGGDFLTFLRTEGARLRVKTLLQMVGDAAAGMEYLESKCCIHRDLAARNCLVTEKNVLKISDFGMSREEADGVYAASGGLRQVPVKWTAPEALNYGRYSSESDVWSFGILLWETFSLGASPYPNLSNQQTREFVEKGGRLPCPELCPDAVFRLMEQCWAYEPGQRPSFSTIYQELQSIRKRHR
Chain of Non-receptor tyrosine-protein kinase TYK2 (Homo sapiens) (P29597 whole entry): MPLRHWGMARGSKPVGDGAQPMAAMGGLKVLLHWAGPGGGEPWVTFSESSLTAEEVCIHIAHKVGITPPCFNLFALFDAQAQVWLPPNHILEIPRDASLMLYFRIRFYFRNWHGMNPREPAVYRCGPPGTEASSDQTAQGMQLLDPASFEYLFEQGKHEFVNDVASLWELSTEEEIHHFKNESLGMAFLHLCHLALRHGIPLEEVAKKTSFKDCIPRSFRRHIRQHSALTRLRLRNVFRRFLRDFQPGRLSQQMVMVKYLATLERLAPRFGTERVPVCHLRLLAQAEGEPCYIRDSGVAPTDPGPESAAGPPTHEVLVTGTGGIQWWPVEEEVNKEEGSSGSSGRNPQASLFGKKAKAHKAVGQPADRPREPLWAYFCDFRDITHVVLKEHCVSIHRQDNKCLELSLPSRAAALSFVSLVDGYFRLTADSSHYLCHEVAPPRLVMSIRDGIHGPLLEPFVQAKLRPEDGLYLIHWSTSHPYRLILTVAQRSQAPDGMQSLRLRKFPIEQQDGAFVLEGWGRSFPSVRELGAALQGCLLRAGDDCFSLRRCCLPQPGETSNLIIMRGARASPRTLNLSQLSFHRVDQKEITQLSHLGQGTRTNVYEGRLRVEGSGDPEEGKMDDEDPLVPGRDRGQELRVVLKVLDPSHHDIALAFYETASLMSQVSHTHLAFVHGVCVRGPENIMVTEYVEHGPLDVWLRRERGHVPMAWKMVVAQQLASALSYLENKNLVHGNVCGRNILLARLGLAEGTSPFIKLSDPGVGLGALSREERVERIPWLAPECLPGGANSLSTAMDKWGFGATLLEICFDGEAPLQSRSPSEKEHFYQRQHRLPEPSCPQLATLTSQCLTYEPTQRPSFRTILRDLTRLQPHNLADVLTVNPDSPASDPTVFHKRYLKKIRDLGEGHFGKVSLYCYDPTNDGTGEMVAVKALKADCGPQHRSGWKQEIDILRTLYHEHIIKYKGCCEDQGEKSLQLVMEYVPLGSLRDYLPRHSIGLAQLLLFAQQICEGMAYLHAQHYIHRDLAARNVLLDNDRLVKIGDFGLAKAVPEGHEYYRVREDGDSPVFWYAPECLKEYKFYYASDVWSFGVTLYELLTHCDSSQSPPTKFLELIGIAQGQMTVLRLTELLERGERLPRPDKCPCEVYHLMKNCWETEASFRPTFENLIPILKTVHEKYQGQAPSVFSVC
Chain of Fibroblast growth factor receptor 1 (Homo sapiens) (P11362 22-822 limits assumed): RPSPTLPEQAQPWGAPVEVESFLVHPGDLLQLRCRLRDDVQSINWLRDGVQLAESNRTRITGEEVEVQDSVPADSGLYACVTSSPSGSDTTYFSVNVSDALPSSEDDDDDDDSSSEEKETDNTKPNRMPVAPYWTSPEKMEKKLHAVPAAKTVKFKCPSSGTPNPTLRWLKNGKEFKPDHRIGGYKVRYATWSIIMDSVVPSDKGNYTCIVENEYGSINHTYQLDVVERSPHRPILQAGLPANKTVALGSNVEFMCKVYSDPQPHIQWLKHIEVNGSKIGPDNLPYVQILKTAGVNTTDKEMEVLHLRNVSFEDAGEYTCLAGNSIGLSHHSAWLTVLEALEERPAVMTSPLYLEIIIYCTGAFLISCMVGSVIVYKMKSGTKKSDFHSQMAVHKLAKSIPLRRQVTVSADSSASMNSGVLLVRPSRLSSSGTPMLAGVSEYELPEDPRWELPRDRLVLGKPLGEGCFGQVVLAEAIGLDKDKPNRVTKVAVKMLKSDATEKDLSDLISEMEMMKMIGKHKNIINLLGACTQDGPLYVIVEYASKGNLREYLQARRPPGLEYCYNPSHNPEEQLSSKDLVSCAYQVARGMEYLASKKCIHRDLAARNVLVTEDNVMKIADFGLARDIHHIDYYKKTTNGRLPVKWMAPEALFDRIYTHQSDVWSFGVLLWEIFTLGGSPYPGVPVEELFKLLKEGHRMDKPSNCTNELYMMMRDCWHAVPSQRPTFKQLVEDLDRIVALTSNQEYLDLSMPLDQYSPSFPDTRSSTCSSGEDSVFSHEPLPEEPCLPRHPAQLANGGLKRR
Chain of Fibroblast growth factor receptor 3 (Homo sapiens) (P22607 23-806 limits assumed): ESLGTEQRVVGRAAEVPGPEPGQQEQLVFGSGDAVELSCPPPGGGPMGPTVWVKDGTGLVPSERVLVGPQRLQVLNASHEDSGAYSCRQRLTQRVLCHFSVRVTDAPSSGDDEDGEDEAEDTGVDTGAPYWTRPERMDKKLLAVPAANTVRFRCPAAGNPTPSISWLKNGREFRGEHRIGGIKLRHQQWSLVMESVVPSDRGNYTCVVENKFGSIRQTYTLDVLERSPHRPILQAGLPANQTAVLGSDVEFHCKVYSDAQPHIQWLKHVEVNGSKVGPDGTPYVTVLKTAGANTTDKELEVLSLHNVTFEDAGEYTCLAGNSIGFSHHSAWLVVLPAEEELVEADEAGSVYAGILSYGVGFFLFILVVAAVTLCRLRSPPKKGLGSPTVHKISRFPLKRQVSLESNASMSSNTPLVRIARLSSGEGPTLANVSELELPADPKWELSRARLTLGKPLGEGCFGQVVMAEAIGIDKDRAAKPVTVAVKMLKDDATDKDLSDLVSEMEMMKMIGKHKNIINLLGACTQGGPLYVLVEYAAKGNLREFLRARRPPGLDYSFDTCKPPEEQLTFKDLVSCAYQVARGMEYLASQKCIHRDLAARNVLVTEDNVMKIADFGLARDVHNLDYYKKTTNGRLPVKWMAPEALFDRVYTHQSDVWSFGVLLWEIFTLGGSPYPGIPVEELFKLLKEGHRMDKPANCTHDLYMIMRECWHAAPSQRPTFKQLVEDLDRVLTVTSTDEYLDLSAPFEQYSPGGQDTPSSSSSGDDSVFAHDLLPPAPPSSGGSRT
Chain of Tyrosine-protein kinase Fer (Homo sapiens) (P16591 whole entry, looked up): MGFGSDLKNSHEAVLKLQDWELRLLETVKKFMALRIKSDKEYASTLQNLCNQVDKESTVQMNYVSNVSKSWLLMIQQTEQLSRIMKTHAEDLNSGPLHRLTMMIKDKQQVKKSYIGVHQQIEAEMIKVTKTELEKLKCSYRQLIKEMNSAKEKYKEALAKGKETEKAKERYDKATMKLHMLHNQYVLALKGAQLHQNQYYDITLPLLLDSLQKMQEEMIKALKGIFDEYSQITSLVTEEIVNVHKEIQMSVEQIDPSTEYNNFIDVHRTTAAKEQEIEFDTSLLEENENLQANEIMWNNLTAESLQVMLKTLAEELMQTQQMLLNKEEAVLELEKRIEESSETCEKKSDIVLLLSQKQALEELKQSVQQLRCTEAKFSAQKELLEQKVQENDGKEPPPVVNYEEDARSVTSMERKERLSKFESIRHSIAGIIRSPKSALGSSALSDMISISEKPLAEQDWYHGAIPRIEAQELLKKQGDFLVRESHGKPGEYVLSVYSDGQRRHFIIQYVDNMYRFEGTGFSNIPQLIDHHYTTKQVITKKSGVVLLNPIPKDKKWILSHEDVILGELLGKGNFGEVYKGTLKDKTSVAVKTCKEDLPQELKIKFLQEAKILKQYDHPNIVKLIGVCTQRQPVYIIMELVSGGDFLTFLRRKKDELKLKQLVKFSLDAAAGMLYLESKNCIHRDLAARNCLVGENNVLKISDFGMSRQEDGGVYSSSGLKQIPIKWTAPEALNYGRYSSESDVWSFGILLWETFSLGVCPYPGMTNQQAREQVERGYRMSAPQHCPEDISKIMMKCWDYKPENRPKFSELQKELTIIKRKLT
Chain of Tyrosine-protein kinase Fgr (Homo sapiens) (P09769 2-529 limits assumed): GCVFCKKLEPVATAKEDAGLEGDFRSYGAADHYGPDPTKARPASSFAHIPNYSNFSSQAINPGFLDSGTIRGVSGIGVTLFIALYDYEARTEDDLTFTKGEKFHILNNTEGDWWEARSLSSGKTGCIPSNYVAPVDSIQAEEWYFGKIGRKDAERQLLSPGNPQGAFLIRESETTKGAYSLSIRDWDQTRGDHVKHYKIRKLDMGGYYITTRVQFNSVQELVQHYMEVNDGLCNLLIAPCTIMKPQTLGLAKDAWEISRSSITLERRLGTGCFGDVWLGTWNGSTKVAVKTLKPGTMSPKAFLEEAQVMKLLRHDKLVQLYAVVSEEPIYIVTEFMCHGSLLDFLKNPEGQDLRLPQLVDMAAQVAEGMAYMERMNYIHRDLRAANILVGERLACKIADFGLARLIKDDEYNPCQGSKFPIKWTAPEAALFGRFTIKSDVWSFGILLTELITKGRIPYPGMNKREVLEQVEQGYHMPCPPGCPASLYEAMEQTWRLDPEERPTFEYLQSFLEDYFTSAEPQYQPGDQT

For `CCOc1nccc2c1nc(-c1nonc1N)n2CC`, the inhibition in assay [1] amounted to 6.51%; in [2] it was 2.51%; in assay [3] it was 2.14%; in [4], 4.54%; in assay [5] it was 7.51%; in assay [6], 3.59%. In addition, the inhibition in assay [7] came to 10.6%; in assay [8] it was 5%; in [9], 10.9%; in [10], 2.6%; in assay [11], 4.2%; in assay [12], 6.66%. Besides, the inhibition was 5.06% in [13]; 2.14% in assay [14]; 2.02% in assay [15]; 0.14% in assay [16]; 1.3% in [17]; -2.2% in assay [18]. For the same compound, the inhibition in [19] turned out to be 1.21%; in [20] it was 3.25%.

Regarding `Cc1cc(-c2ccccn2)cc(C)c1/C=C/c1cncc(-c2nn[nH]n2)c1`, the inhibition in assay [1] came out at 2.12%; in assay [2] it was 3.53%; in assay [3], 5.62%; in [4], 1.35%; in assay [6], 4.22%; in assay [7] it was 7.33%. In addition, the inhibition in assay [8] is 5.34%; in [9], 4.82%; in assay [10], 2.42%; in assay [11], -0.54%; in assay [12], 2.37%; in [13] it was 18.2%. Also, the inhibition in assay [14] was -0.29%; in assay [15], 1.74%; in [16], 5.83%; in assay [17], 3.4%; in assay [18], -7.99%; in [19], -2.42%. The inhibition in assay [20] was determined as 0.01%.

`COc1cc2ncnc(Nc3ccc(C)c(O)c3)c2cc1OC`: the inhibition was 7.9% in [1]; 2.91% in assay [2]; 3.54% in [3]; 4.9% in assay [4]; 17.2% in assay [5]; 5.64% in [6]. Further, the inhibition was 15.8% in assay [7]; 6.03% in [8]; 10.2% in assay [9]; -0.45% in assay [10]; 4.07% in [11]; 15.3% in assay [12]. The inhibition in assay [13] is 46.2%; in [14] it was 74.6%; in assay [15] it was 93.2%; in [16] it was 0.71%; in assay [17], 3.03%; in assay [18], -2.6%. Besides, the inhibition in assay [19] is -3.35%; in [20], 6.68%.

`Oc1cccc(-c2nc(-c3ccccc3)[nH]c2-c2ccncc2)c1`: the inhibition stood at 0.53% in assay [1]; 2.34% in [2]; 1.64% in assay [3]; 1.95% in [4]; 7.19% in assay [5]; 4% in [6]. Also, the inhibition in assay [7] is 9.16%; in assay [8] it was 4.28%; in assay [9] it was 5.69%; in [10] it was 1.36%; in assay [11], 1.85%; in assay [12], 5.71%. In addition, the inhibition came to 19.5% in assay [13]; 10.6% in assay [14]; 43.8% in [15]; 5.28% in [16]; 19.5% in [17]; 0.36% in [18]. Also, the figures for the inhibition in assay [19] and in assay [20] were -1.42% and 3.99%, respectively.

As for `CN(C)c1cc2c(Nc3ccc4c(cnn4Cc4ccccc4)c3)ncnc2cn1`, the inhibition was 7.22% in [1]; 2.58% in assay [2]; 3.25% in [3]; 2.28% in [4]; 4.22% in [5]; 2.03% in assay [6]. The inhibition in [7] stood at 2.51%; in assay [8] it was 4.39%; in assay [9], 4.14%; in assay [10], 0.85%; in assay [11], 7.89%; in assay [12], 9.23%. In addition, the inhibition in assay [13] was 33.2%; in assay [14] it was 1.1%; in assay [15], 1.36%; in assay [16] it was 1.97%; in assay [17] it was 1.77%; in [18], 0.4%. Further, the inhibition was -5.95% in [19] and 0.23% in assay [20].

As for `NS(=O)(=O)c1cccc(-c2cc3ccncc3cc2OCc2ccccc2)c1`, the inhibition in assay [1] was 4.16%; in [2] it was 4.25%; in [3], 7.11%; in assay [4], 8.63%; in assay [5], 10.7%; in assay [6] it was 9.37%. For the same compound, the inhibition in [7] amounted to 15.6%; in assay [8], 8.37%; in [9], 13%; in assay [10] it was 0.02%; in assay [11], 3.21%; in [12] it was 1.58%. Further, the inhibition in assay [13] amounted to 7.39%; in assay [14], 1.89%; in assay [15], 3.8%; in assay [16], 4.34%; in [17] it was 2.96%; in [18], 1.09%. In addition, the inhibition was -5.35% in assay [19] and 2.68% in [20].

With `CCS(=O)(=O)c1ccc(OC)c(Nc2ncc(-c3cccc(OC)c3)o2)c1`, the inhibition in [1] was 3.8%; in [2], 1.8%; in [3], 2.42%; in assay [4] it was 9.22%; in assay [5] it was 40.2%; in [6] it was 30.9%. The inhibition stood at 68.2% in [7]; 28.7% in assay [8]; 70% in assay [9]; 2.6% in assay [10]; 7.65% in assay [11]; 19.9% in [12]. For the same compound, the inhibition in [13] stood at 65.2%; in [14], 9.91%; in assay [15] it was 55.9%; in assay [16] it was 16.3%; in assay [17], 68%; in assay [18] it was 29.4%. The inhibition in assay [19] is -4.34%; in [20], 7.64%.
